# Experimental data from ChEMBL document CHEMBL4513216, “Probing the Open Global Health Chemical Diversity Library for Multistage-Active Starting Points for Next-Generation Antimalarials” (ACS Infect Dis, 2020).
# The campaign covered roughly 69,000 compounds. About 8,600 (12%) showed an effect of 50% or more. The entries come from a sample that favours strong results as a whole.
# Test system: Plasmodium berghei
# Assay: Screen against P. berghei liver stage (PbLuc), transformed with Luciferase, at 10uM
# Format: functional, HepG2
# Details: tested at 10 uM
row,SMILES,INHIBITION
1,COc1c(C2CCCN2C(=O)c2ccc(N(C)C)nn2)c(C)nn1C (stereo not given),-57.4%
2,CC(C)N(C(=O)N1CCn2cncc2C1)C(C)C,52.2%
3,Cc1nnc(CCNC(=O)[C@H]2CNC[C@@H](C(=O)N3CCCC3)C2)s1,-5.08%
4,Cc1ccc(CN2C[C@H](N(C)Cc3cncnc3)[C@H]3OCCC[C@H]32)o1,-3.77%
5,COc1ncc(NS(=O)(=O)c2cccc(C)c2)c(OC)n1,34.6%
6,CC(=O)N1CCN(CC(C)(O)c2cccc(C(F)(F)F)c2)CC1 (stereo not given),33.3%
7,Cc1ccc(OC2(C(=O)NC(C)c3csc(C)n3)CCNCC2)cc1 (stereo not given),41.2%
8,CNS(=O)(=O)c1cccc(C(C)NCc2ccco2)c1 (stereo not given),55.1%
9,O=C(CC1Cn2ncnc2NC1=O)Nc1cccc(C(F)(F)F)c1 (stereo not given),54%
10,Cc1nc[nH]c1CN(C)CC1CCCN(CCc2ccc(Cl)cc2)C1 (stereo not given),33.7%
11,Cc1nn(C)c(C)c1CCC(=O)N1CCCC(n2cccn2)C1 (stereo not given),16.9%
12,Cn1c2ncccc2c(=O)n1CC(=O)NCCc1c(F)cccc1F,39.6%
13,Cc1[nH]c2c(C)ccc(C)c2c1CC(=O)NCCNc1cccnc1,-17.2%
14,CN(Cc1cccnc1)[C@@H]1CN(C(=O)NC2CC2)[C@@H]2CCCO[C@H]12,32.2%
15,CSc1ccc(CN(C)C(=O)c2cc3c([nH]c2=O)CCCC3=O)cc1,7.99%
16,CN(C)C(=O)CC1CC2(CCNCC2)c2cc(F)ccc21 (stereo not given),59.1%
17,COc1ccccc1CC(=O)NS(=O)(=O)c1ccc(C#N)cc1,15.6%
18,Cn1cc(C2=NOC(C(=O)NC3(c4ccccc4)CCCC3)C2)cn1 (stereo not given),-6.975%
19,Cc1noc(C)c1C(C)C(=O)N1CCCN(Cc2cscn2)CC1 (stereo not given),21.08%
20,Cc1nc(NCc2cccc(F)c2)cc(C2CCNCC2)n1,24.8%
21,CCN1CCc2c(CNC(=O)c3nccn3C)cncc2C1,35.8%
22,Cc1cc2c(N3CCC(N(C)Cc4nccs4)CC3)ncnc2s1,87.5%
23,CCCN1CCCn2nc(CNS(=O)(=O)c3cnn(CC)c3)cc2C1,29.1%
24,C[C@@H]1CN(C(=O)C2(Cn3cccn3)CC2)C[C@@]1(O)C1CCC1,9.845%
25,CC(C)(C)c1c[nH]c([C@@H]2COCCN2C2CCC2)n1,23%
26,O=C(c1ccccn1)N1CCN(c2ccc(-n3cccc3)nn2)CC1,27.6%
27,OC1(CN2CCCCC2)CCN(c2ccc(C(F)(F)F)cn2)C1 (stereo not given),59.4%

row,SMILES,INHIBITION
1,O=C(CN1CCCCC1Cn1cncn1)NCCOc1ccccc1 (stereo not given),0.411%
2,Cc1cc(CN2CC[C@H]3C[C@H](C(=O)N(C)C)O[C@@H]3C2)no1,23.9%
3,CN(C(=O)CN1CCCc2cc(F)cc(F)c21)c1ccccc1,43.9%
4,O=C(O)Cc1nc2nccc(-c3ccc(F)cc3)n2n1,11.5%
5,CC(NC(=O)NCCCN(C)S(C)(=O)=O)c1ccc(C#N)cc1 (stereo not given),44.1%
6,CC(C)c1nc(S(=O)(=O)N(C)c2cc(F)ccc2F)c[nH]1,23.3%
7,Cc1c(C(=O)NCC(C)(C)S(C)(=O)=O)cccc1-c1ccccn1,-53.2%
8,COc1ccnc(N(C)Cc2csc(C)n2)n1,-62.7%
9,C=C(C)COc1ccccc1C(=O)N1CCC(C(=O)NCC)C1 (stereo not given),48.5%
10,CC(C)c1ccc(OCn2ccc(C(=O)N3CCCC3)n2)cc1,83.4%
11,Cc1cc(N2CCCC2c2nnc3n2CCCCC3)nc(N)n1 (stereo not given),63.6%
12,COc1ccc(CN(C)[C@@H]2CN(C(=O)c3cccs3)C[C@H]2O)cc1,24.5%
13,CN(C)CCOCC1CN(Cc2ccsc2)Cc2nnn(C)c21 (stereo not given),38.2%
14,c1cc2c(cc1Cn1cc(C3CCOC3)nn1)CCCO2 (stereo not given),46.7%
15,Cc1nc(NS(=O)(=O)c2cc(C)c(Br)cc2C)no1,49.4%
16,COCCN(C)Cc1cc(Cl)ccc1OCC(O)CN1CCCCCC1 (stereo not given),25.4%
17,COCCN1CCC(NC(=O)C/C=C/c2ccc(C(C)C)cc2)CC1,61.1%
18,CCCc1n[nH]c(C2CN(CCS(=O)(=O)CC)CCO2)n1 (stereo not given),44.1%
19,Cn1cc(-c2nnc3sc(C4CCC4)nn23)cn1,25.2%
20,O=C1CCC2(CCN(Cc3nccs3)CC2)CN1CCCO,-47.8%
21,CC1(C(=O)N2CCOCC2)CN(Cc2c[nH]cn2)CCO1 (stereo not given),39.7%
22,Cc1noc(CS(=O)(=O)C(C)C(=O)N(C)c2ccccc2)n1 (stereo not given),50.8%
23,CCO[C@H]1CC[C@H]2[C@@H]1OCCN2C(=O)COc1ccccc1,62%
24,O=C1CCCN1Cc1noc(-c2ccc(Cl)cc2)n1,-66%
25,FC(F)(F)c1cccc(-c2c[nH]c(C3CCCN3)n2)c1 (stereo not given),-14.8%
26,COc1ccc(CC(=O)NC(CC(=O)O)c2ccc(F)cc2)cc1OC (stereo not given),29%
27,O=C(c1sccc1Br)N(Cc1cccnc1)C1CC1,25.2%

row,SMILES,INHIBITION
1,CCS(=O)(=O)N1CCOC2(CCCN(c3cnccn3)C2)C1 (stereo not given),-7.59%
2,CC(C)N1CC[C@H]2[C@H](C[C@@H](Cn3cccn3)N2c2nccs2)C1,54.4%
3,COCCNc1ncc(-c2onc(C)c2C)c(-c2ccco2)n1,31.85%
4,CN(CC(=O)NCC(=O)Nc1ccc(F)cc1)Cc1cccs1,5.87%
5,CC(=O)N1Cc2ccccc2OC2(CCN(C(=O)C3CCOC3)CC2)C1 (stereo not given),6.26%
6,Cc1ccc(CNCc2nnc3n2CC(C(F)(F)F)CC3)o1 (stereo not given),65.9%
7,O=C(CN1C[C@H]2CC(OCc3ccccc3)C[C@H]2C1)N1CCOCC1 (stereo not given in full),-2.09%
8,O=C(N1CCOCC1)[C@@]12CCO[C@@H]1CCN(Cc1ccccc1F)C2,36.3%
9,CN1CCOC(CNCc2coc(-c3ccc(Cl)cc3)n2)C1 (stereo not given),33.7%
10,CCc1nc(C)c(CN2CCOC(Cc3ccccc3Cl)C2)[nH]1 (stereo not given),24.2%
11,Cc1nccc(N[C@H]2CN(CCS(C)(=O)=O)C[C@@H]2C2CC2)n1,39.3%
12,Fc1ccc(CCC2CCCN(Cc3c[nH]cn3)C2)c(F)c1 (stereo not given),71.2%
13,CS(=O)(=O)NC[C@H]1Cn2c(-c3ccc(Cl)cc3)cnc2CO1,5.58%
14,CC1(C(=O)NCc2cccc(C(F)(F)F)c2)CCOCC1,15.9%
15,CCc1noc(C(C)N2CCN(Cc3noc(C)n3)CC2)n1 (stereo not given),61.3%
16,Cc1nc(CN2CCCN(Cc3nccn3C(C)C)CC2)no1,29.7%
17,Fc1cccc(CN2CCN(Cc3cscn3)CC2)c1,36.7%
18,Cc1ccc(C(=O)N(C)S(C)(=O)=O)cc1Cl,61.9%
19,CCSCc1cccc(NC(=O)N(C)Cc2ncnn2C)c1,59.7%
20,c1ccc2c(c1)CN(c1ncnc3c1CCNC3)CCO2,25.9%
21,Cc1nc(CN2CCCC(NCc3ccc(C(N)=O)cc3)C2)no1 (stereo not given),11.2%
22,CCOCC1CN(C(=O)CS(C)(=O)=O)Cc2cnn(C)c21 (stereo not given),19.5%
23,COc1ccc(COCC(O)CNC(=O)c2cccc(OC)c2)cc1 (stereo not given),23.5%
24,COCCN1CCC(CN(C)c2nc3c(s2)c(C)nn3C)C1 (stereo not given),48.5%
25,Cn1c(C(=O)NC2CC2)nc2c1CCN(c1ncccn1)C2,21.6%
26,Cn1ccnc1CN1CCCN(C(=O)c2ccc(Cl)o2)CC1,29.1%
27,COc1ccc2c(c1)OC1(CCN(Cc3ccccc3C)CC1)CC2=O,5.56%

row,SMILES,INHIBITION
1,CCCn1cc(C(=O)NC(C)c2c(C)nn(CC)c2C)c(C)n1 (stereo not given),43%
2,c1ccc(C[C@H]2CN(Cc3nccs3)CC[C@@H]2OCC2CC2)cc1,62.5%
3,CN1CCN(C=C2N=C(c3cc(-c4ccc(F)cc4)n[nH]3)ON2)CC1,50.5%
4,COc1ccc(OCc2nc(C(=O)N3CC(O)C3)co2)cc1,33.5%
5,COCC1CC2(CCN(CC3CC3)CC2)CN1Cc1csc(C)n1 (stereo not given),37.8%
6,Cc1nn(C)c2c(=O)n(Cc3ccc(Cl)cc3)nnc12,48.25%
7,c1ccc(-c2nnc(N3CCCC4(CCOC4)C3)s2)cc1 (stereo not given),56.5%
8,CC1(C)Cc2nc(C(C)(C)C)ncc2C(NC(=O)CN)C1 (stereo not given),36.8%
9,COc1c(CNCc2ccc(CN(C)C)cc2)c(C)nn1C,-15.8%
10,Cc1cc(C(=O)N(C)C)c2c(Br)cccc2n1,40.7%
11,CN(Cc1cc(C(C)(C)C)n[nH]1)C(=O)c1cn2ccsc2n1,-11.5%
12,O=C(C1CCCc2[nH]ncc21)N1CCCC2(C1)OCCO2 (stereo not given),50.8%
13,CC(C)n1ncc2c1NC(=O)CC21C(=O)Nc2c(Cl)cccc21 (stereo not given),-75.8%
14,CCn1cc(C(=O)NCc2ccc3c(c2)OCO3)c(C)n1,3.52%
15,CN(C)CCC(Nc1nc(N)nc2c1CCNCC2)c1ccccc1 (stereo not given),68.5%
16,Cc1nnc(N2C[C@H](C(=O)NCC3CC3)[C@@H]3CCO[C@@H]3C2)s1,-19.7%
17,COC1CCN(C(=O)NCC(N)=O)CC(=O)N(C)c2ccccc21 (stereo not given),16.2%
18,O=C(C1CC1)N1C[C@H]2CCCN(S(=O)(=O)c3ccc(Cl)s3)[C@H]2C1,31.3%
19,O=C1CCCCCN1Cc1ncnn1Cc1c(F)cccc1Cl,5.46%
20,Cc1ccc(F)c2c1N(C(=O)Cc1c(C)nn(C)c1C)CCC2,-19.1%
21,CC(CNS(=O)(=O)c1cccc(Cl)c1)N1CCN(C)CC1 (stereo not given),46.4%
22,CSc1ccc(C(=O)N2C[C@@H]3CC[C@H]2CN(Cc2ccccc2)C3)cc1,39.1%
23,Cc1ccc(CNc2cc(N3CCCC3CO)ncn2)s1 (stereo not given),-23.9%
24,CCOc1ccccc1-n1c(-c2cn(CC)nc2C)n[nH]c1=O,18%
